Experimental findings from the supplement of paper PMC10681739 are described below.

The target of one assay is T1, ETS1 (UniProt P14921).
T1 sequence: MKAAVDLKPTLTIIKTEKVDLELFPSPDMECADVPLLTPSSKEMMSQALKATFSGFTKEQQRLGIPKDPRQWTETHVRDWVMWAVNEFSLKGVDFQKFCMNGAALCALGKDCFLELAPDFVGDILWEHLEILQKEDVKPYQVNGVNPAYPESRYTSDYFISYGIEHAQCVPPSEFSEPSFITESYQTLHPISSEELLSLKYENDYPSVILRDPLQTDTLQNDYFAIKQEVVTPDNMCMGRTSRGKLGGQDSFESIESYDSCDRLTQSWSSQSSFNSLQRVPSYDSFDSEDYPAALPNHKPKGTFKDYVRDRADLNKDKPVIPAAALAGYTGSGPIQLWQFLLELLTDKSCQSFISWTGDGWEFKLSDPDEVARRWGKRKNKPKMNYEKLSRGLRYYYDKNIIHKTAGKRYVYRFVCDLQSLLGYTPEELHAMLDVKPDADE
As to the kind of experiment: ETS1 binding intensity (PBM fluorescence), ETS1 alone (arbitrary fluorescence units); higher = stronger binding. As to conditions: ETS1 concentration 1 nM; RUNX1 concentration 0 nM.

For assay [1], the target named is RUNX1 (UniProt Q01196). As to the kind of experiment: RUNX1 binding intensity (PBM fluorescence), RUNX1 alone (arbitrary fluorescence units); higher = stronger binding. As to conditions: RUNX1 concentration 2 nM; ETS1 concentration 0 nM. As for the experimental part: (§1)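 Cooperative gcPBM on 36-bp genomic probes with neighbouring ETS1 and RUNX1 sites. Recombinant human RUNX1 (2 nM) was incubated alone or with ETS1 (25 nM) and detected with anti-RUNX1 antibody plus Alexa488 secondary. Values are medians over 4 replicate spots; the RUNX1+ETS1 data were normalised to the RUNX1-only data. The probes sit in constant array flanks that are not printed.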

Assay [2] addresses RUNX1 (UniProt Q01196). The assay is described as follows: RUNX1 binding intensity (PBM fluorescence) in presence of ETS1, normalised to RUNX1-only experiment (arbitrary fluorescence units); higher = stronger binding. Particulars: RUNX1 concentration 2 nM; ETS1 concentration 25 nM. The protocol:
as §1
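For RUNX1 binding intensity (PBM fluorescence) in presence of ETS1, normalised to RUNX1-only experiment in this document: Full-length recombinant human ETS1 or RUNX1 bound to double-stranded 36-bp genomic probes on microarrays, detected by protein-specific primary antibody and Alexa488 secondary, spot fluorescence as median of four replicate spots.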
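For RUNX1 binding intensity (PBM fluorescence), RUNX1 alone in this document: Full-length recombinant human RUNX1 bound to double-stranded 36-bp genomic probes on a high-density microarray, scored as Alexa488 fluorescence per spot via anti-RUNX1 antibody, median of four replicate spots.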

Chain of RUNX1 (Q01196 whole entry): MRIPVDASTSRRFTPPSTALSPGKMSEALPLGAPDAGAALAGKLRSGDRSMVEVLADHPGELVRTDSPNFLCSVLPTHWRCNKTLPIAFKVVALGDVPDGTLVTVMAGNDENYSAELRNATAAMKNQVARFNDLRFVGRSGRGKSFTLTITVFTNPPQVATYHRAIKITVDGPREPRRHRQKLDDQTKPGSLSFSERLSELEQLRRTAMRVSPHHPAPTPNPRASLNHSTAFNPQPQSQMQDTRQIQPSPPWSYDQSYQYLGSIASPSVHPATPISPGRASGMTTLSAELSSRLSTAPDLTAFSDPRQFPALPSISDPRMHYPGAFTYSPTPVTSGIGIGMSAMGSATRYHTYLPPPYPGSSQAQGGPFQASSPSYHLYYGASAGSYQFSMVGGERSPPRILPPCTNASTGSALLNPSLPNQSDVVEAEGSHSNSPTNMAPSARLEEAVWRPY

On to TTCTCATCCGGCCGGCTTGCTTTCCCCTGCGGTCGT, for which the ETS1 binding intensity in the assay with ETS1 was determined as 394. Also, the RUNX1 binding intensity came out at 962 with RUNX1 [1] and 1650 with RUNX1 [2].

Turning to TCCAGCTCCACAGGATGTGGTGAGTGAAGCAGCAAG, the ETS1 binding intensity in the assay with ETS1 worked out at 2590. Also, the RUNX1 binding intensity turned out to be 694 with RUNX1 [1] and 2380 with RUNX1 [2].

Consider GAAAAATGAAGTTTCCGCAGTAACCACAACACAGCC, for which the ETS1 binding intensity in the assay with ETS1 turned out to be 556. Besides, the results for the RUNX1 binding intensity with RUNX1 [1] and in the assay with RUNX1 [2] were 1350 and 2620, respectively.

On to ATCTTAAGTGTTTCCTGACACCACAAATCCCCAAAC, for which the ETS1 binding intensity with ETS1 was 501. The RUNX1 binding intensity with RUNX1 [1] and with RUNX1 [2] was 1020 each time.

Sequence TAGCCACTAACCGGAAACGTTAAACCACAGCTCCGT returned an ETS1 binding intensity with ETS1 of 10100. The RUNX1 binding intensity with RUNX1 [1] came out at 1180; with RUNX1 [2] it was 7440.

GGCCTTCATTACACAGGATGCGGTTGAAATGCATCA returned an ETS1 binding intensity with ETS1 of 4110. Further, the RUNX1 binding intensity with RUNX1 [1] was 931; with RUNX1 [2], 1630.

Take CCTTGCTACAGGATGTTTTGACCACGAGCCCAGGAG: in the assay with ETS1, the ETS1 binding intensity stood at 1440. Besides, the values for the RUNX1 binding intensity with RUNX1 [1] and with RUNX1 [2] were 1090 and 1390, respectively.

The sequence GAAGTGTGCTCTTCCGGTACCTGCGGTTCGTTGCGC had an ETS1 binding intensity in the assay with ETS1 of 1770. Moreover, the RUNX1 binding intensity with RUNX1 [1] was 808; in the assay with RUNX1 [2] it was 2670.

TGGCAGAGCACATCCTGTGCGGTTTTCAGTTTTGCT: the ETS1 binding intensity in the assay with ETS1 stood at 1120. In addition, the results for the RUNX1 binding intensity with RUNX1 [1] and with RUNX1 [2] were 2600 and 5430, respectively.

In the case of CGGGAACACCCACTTCCGCCACAGACCTGCTCAAAA, in the assay with ETS1, the ETS1 binding intensity amounted to 1400. Moreover, the RUNX1 binding intensity with RUNX1 [1] turned out to be 1090; in the assay with RUNX1 [2], 3820.

For the sequence ATTTAGGAGGAAGTTTCCAGTACCACAACCTCACAG, in the assay with ETS1, the ETS1 binding intensity was determined as 430. Also, the RUNX1 binding intensity in the assay with RUNX1 [1] worked out at 868; with RUNX1 [2], 788.

Take GAGGGGGAGGTTTCCGGGGCCTGTGGTTACTACACT: the ETS1 binding intensity with ETS1 was 438. The RUNX1 binding intensity with RUNX1 [1] amounted to 943; with RUNX1 [2], 1910.

Regarding GCGGCTGAGAACACAGGATGTGGCTTTTGGCAGATG, the ETS1 binding intensity with ETS1 stood at 6080. Further, the RUNX1 binding intensity is 674 with RUNX1 [1] and 1680 in the assay with RUNX1 [2].

In the case of GGGTCTCCAGGAAGCCACTCACCACAAACTTTGACA, the ETS1 binding intensity with ETS1 is 482. Moreover, the RUNX1 binding intensity with RUNX1 [1] worked out at 1080; with RUNX1 [2] it was 1480.

ACACCTCAGGAAGTGGCAGAGACCACAACAAGTCAG: in the assay with ETS1, the ETS1 binding intensity stood at 701. Further, the RUNX1 binding intensity in the assay with RUNX1 [1] worked out at 816; with RUNX1 [2], 1620.

The sequence GCAGTCAGAAGGTGCGGATGCGGTAAGGTATGCGCT returned an ETS1 binding intensity with ETS1 of 1130. Further, the RUNX1 binding intensity with RUNX1 [1] stood at 835; with RUNX1 [2], 1270.

Turning to CAGAGCCAAACATGCGGAAGTGGTTACGTGTACTAG, the ETS1 binding intensity with ETS1 stood at 3280. The values for the RUNX1 binding intensity with RUNX1 [1] and with RUNX1 [2] were 795 and 1900, respectively.

In the assay with ETS1, TGCAAAAAAACAGGAAACACCCAGCCGCAAATTATA showed an ETS1 binding intensity of 1740. In addition, the RUNX1 binding intensity with RUNX1 [1] amounted to 863; with RUNX1 [2], 1230.

For the sequence GGTCTCTGCTTCCGGTCCTTGTGGTAGCACCTCTGT, the ETS1 binding intensity with ETS1 is 4510. For the same sequence, the RUNX1 binding intensity with RUNX1 [1] is 936; with RUNX1 [2], 2710.

In the assay with ETS1, GGAGGTGGGGAGGAAGTTCTGAAACCACACACATTT returned an ETS1 binding intensity of 749. The RUNX1 binding intensity with RUNX1 [1] is 891; in the assay with RUNX1 [2] it was 1090.

Take ACCTCAAGCCCAGGATGTGGTTTGGCCACTATTGAG: in the assay with ETS1, the ETS1 binding intensity stood at 1310. The RUNX1 binding intensity in the assay with RUNX1 [1] came out at 804; with RUNX1 [2], 1680.

Turning to TTCAGGTGACTTCCGGCCGGACCGCTGAGGACGCGG, in the assay with ETS1, the ETS1 binding intensity came out at 9020. Moreover, the results for the RUNX1 binding intensity with RUNX1 [1] and with RUNX1 [2] were 684 and 1630, respectively.

On to GCATTTACGGGCAGGAAATGAAACCACAGAGTACAA, for which, in the assay with ETS1, the ETS1 binding intensity stood at 5420. The values for the RUNX1 binding intensity with RUNX1 [1] and with RUNX1 [2] were 1360 and 3610, respectively.

Turning to GAGTGGGCGGAAATCCGTGCCTGGCAGACCACAAAG, the ETS1 binding intensity with ETS1 was 1320. In addition, the RUNX1 binding intensity in the assay with RUNX1 [1] came to 765; with RUNX1 [2], 1500.

Turning to GTCTTACTTCCTGTCCCCGCCCACCGCGACTGTCTT, the ETS1 binding intensity with ETS1 amounted to 2560. For the same sequence, the RUNX1 binding intensity with RUNX1 [1] turned out to be 1740; with RUNX1 [2] it was 3600.

With TCCTATATACTTCCGTTTGCCTCGCGGTTTCTTTCT, the ETS1 binding intensity with ETS1 came to 1300. The RUNX1 binding intensity in the assay with RUNX1 [1] is 2730; with RUNX1 [2] it was 4520.

In the assay with ETS1, CAACCCGGAAGCACTAACGGAGAAACCGCAACTCGG returned an ETS1 binding intensity of 729. In addition, the RUNX1 binding intensity worked out at 3460 with RUNX1 [1] and 12700 with RUNX1 [2].

The sequence GACAGACCTTAGGAAGTCGCGGTTTCATCAGGGCTT came in with an ETS1 binding intensity with ETS1 of 422. Also, the figures for the RUNX1 binding intensity in the assay with RUNX1 [1] and in the assay with RUNX1 [2] were 916 and 1220, respectively.

As to GCCACACTTCCGGCGGGGCTGCGACCGCAGAGGGGC, the ETS1 binding intensity with ETS1 was 1170. Further, the RUNX1 binding intensity with RUNX1 [1] came to 1140; with RUNX1 [2] it was 3600.

Consider TTCAACAGGATGTGGGAACTTGACTCTCGCCGCAAA, for which the ETS1 binding intensity in the assay with ETS1 was determined as 3560. Further, the RUNX1 binding intensity in the assay with RUNX1 [1] was 737; with RUNX1 [2] it was 3720.

Consider CTCTGAGCAGGAAGTGACAAAACCACGCAGGGCAGG, for which the ETS1 binding intensity in the assay with ETS1 turned out to be 3150. Further, the figures for the RUNX1 binding intensity in the assay with RUNX1 [1] and in the assay with RUNX1 [2] were 798 and 1160, respectively.

Sequence AGTAGAGGAGGAAGTTAAATGTGGTTTTCTGGGTGG registered an ETS1 binding intensity with ETS1 of 864. In addition, the RUNX1 binding intensity in the assay with RUNX1 [1] was 857; in the assay with RUNX1 [2], 1130.

In the assay with ETS1, ATAGACTCAGGAAGTGATTGTGGTAAGATTCTATAT came in with an ETS1 binding intensity of 1460. In addition, the RUNX1 binding intensity amounted to 829 in the assay with RUNX1 [1] and 1440 with RUNX1 [2].

As for CGCCGAACTTCCGGCAGTAAATTCCGTGGTTTCCCT, the ETS1 binding intensity with ETS1 turned out to be 2800. The RUNX1 binding intensity came out at 911 with RUNX1 [1] and 2400 with RUNX1 [2].

Sequence GTTGTGCTCTTTCCTGCTTCCCGCAGTTTTTTAGTT yielded an ETS1 binding intensity with ETS1 of 626. Also, the RUNX1 binding intensity with RUNX1 [1] is 1470; with RUNX1 [2], 1890.

With AATCCACCGGAAACACTTAGACGCCGCAACCCCAGT, in the assay with ETS1, the ETS1 binding intensity was 3660. The RUNX1 binding intensity worked out at 895 with RUNX1 [1] and 1590 in the assay with RUNX1 [2].

As to AGGTCGCCCTCCGGATGCGGTCCCCACACCGCCTGC, in the assay with ETS1, the ETS1 binding intensity is 1870. The RUNX1 binding intensity was 857 with RUNX1 [1] and 1490 with RUNX1 [2].

Regarding TACACTCCCACATCCGCTGCGGCGCAACTCACAACA, the ETS1 binding intensity in the assay with ETS1 came out at 969. Further, the RUNX1 binding intensity with RUNX1 [1] is 1020; with RUNX1 [2], 6980.

The sequence CGGCAGGCAAGCAGGAAACCGCGAGTGGAGAAAGGG registered an ETS1 binding intensity with ETS1 of 1960. For the same sequence, the figures for the RUNX1 binding intensity with RUNX1 [1] and in the assay with RUNX1 [2] were 1010 and 1860, respectively.

In the assay with ETS1, AAAAAGCCGGATGTGAAGGCTGTGGTTCTCAACCCG returned an ETS1 binding intensity of 2880. For the same sequence, the RUNX1 binding intensity was determined as 745 in the assay with RUNX1 [1] and 1310 with RUNX1 [2].

In turn, ACCCAGTAGGGGCCAGGATGTGGTGAAAAGAGAATT displayed an ETS1 binding intensity with ETS1 of 1610. The results for the RUNX1 binding intensity with RUNX1 [1] and with RUNX1 [2] were 728 and 1020, respectively.

Consider CACCCCCCCAGTGCAGGAAGTGGTTTTCGAGGGCAG, for which, in the assay with ETS1, the ETS1 binding intensity turned out to be 4490. In addition, the results for the RUNX1 binding intensity with RUNX1 [1] and with RUNX1 [2] were 908 and 1790, respectively.
